# From PubChem BioAssay (NCI)
# Compounds without any hit were thinned out: in the full panel of roughly 83,000, 20% have a hit.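 Results are percent growth after 48 hours of single-concentration exposure. 100 means growth as in untreated cells, lower positive values show inhibition; negative values down to -100 show cell death.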 A number with no mark means an inactive call. Active and inactive are the calls of the source. Rule for the calls: active = growth percent below 10; inactive = the rest.
# Tested on: KM12 colon
# Assay: NCI-60 one-dose screen, 48 h (100 = growth as untreated, 0 = no growth, -100 = all killed)
# Details: 10 µM unless noted
row,Structure (SMILES),growth
1,COc1ccc(-c2nc3cccc(O)c3c(=O)n2Cc2ccccc2)cc1COc1ccc(NC(C)=O)cc1,39.8% [3 µM]
2,O=C(CN1CCN(c2cc(=O)n(-c3ccccc3)c3ccccc23)CC1)Nc1nc(-c2ccc(Cl)cc2)cs1,64.7%
3,Cc1c(Cl)cccc1S(=O)(=O)Nc1ccc2c(c1)C(=O)N(C1CCC(=O)NC1=O)C2=O (stereo not given),92.2%
4,C#CC(=O)N(c1ccc(OC)cc1OC)C(C(=O)NCC(=O)OCC)c1cccs1 (stereo not given),28.5%
5,COc1ccccc1N1CCN(C2=CC(=O)C(C)=C(C)C2=O)CC1,105%
6,COc1cc(/C=C2\C(=O)Nc3ccccc32)ccc1OCc1ccc(Cl)cc1,99.6%
7,Nc1ncc(-c2ccc3ncnc(N4CCc5cc(F)c(F)cc54)c3c2)cn1,45.3%
8,COc1ccc(-c2nc(C(Cl)Cl)nc3cc(-c4ccccc4)nn23)cc1,-2.28% (active)
9,Cc1cc(-c2ccc(Cl)cc2)n(Cc2nnc(SCC(=O)Nc3ccc(S(N)(=O)=O)cc3)n2-c2ccc([N+](=O)[O-])cc2)n1,79.6%
10,CN1c2ccccc2Sc2cc(C=C(C#N)C#N)ccc21,103%
11,CC(C)(C)c1ccc(-c2nnc(-c3nc4ccccc4nc3Cl)o2)cc1,65.8%
12,O=C(Cn1cc[n+](CC(=O)c2ccc(-c3ccccc3)cc2)c1)Nc1cccc2cccnc12,31.6%
13,N#Cc1cccc(/C(N)=N/C(N)=N/c2nc3ccccc3s2)c1,24.6%
14,COc1ccccc1-n1cc(C#N)c(N)c1C(=O)c1ccc(Cl)cc1,58.2%
15,N=c1c2cc(-c3ccccc3)oc2ncn1/N=C/c1ccc(Br)cc1,23.9%
16,CC1(COc2ccc3ncc(C#Cc4cncc(C(=O)Nc5cccc(C(F)(F)F)c5)c4)n3n2)COC1,21.1%
17,Cc1cc(C(NC(=O)CCCCCNc2cccc3c2C(=O)N(C2CCC(=O)NC2=O)C3=O)c2ccc3c(c2)OC(F)(F)O3)c(O)c2ncccc12 (stereo not given),39.9%
18,N#Cc1c(NC(=O)c2cccc(C(F)(F)F)c2F)sc2c1CCC(=O)C2,-42.7% (active)
19,O=C(CN1CCN(c2cc(=O)n(-c3ccccc3)c3ccccc23)CC1)Nc1nc(-c2ccccc2)cs1,63%
20,CN(C)CCCOc1ccc2c(c1)CN(C(=O)c1cc(C(=O)N3Cc4cccc(F)c4C3)ccc1O)C2,106%
21,O=C(CSc1nnc(-c2ccc(Cl)cc2)n1-c1ccccc1)Nc1ccc(Br)cc1,45.4%
22,CC1(C)CC[C@]23CC[C@]4(C)[C@H](CC[C@@H]5[C@@]6(C)CCCN(CO)C(C)(C)[C@@H]6CC[C@]54C)[C@H]2[C@H]1OC3,56.4%
23,COc1ccc(CCN2C(=O)CSC2=S)cc1,6.12% (active)
24,CCn1c(SCC(=O)Nc2cccc(C(=O)/C=C/c3ccc(C)cc3)c2)nc2ccccc2c1=O,77.4%
25,O=C1[C@@H]2Cc3c([nH]c4ccccc34)[C@H](c3c(Cl)cccc3Cl)N2C(=O)CN1C1CCN(CC2CCCCC2)CC1,68.7%
